Inconclusive results are not listed. Active and inactive are the calls of the source. Calls follow the shape of the full dose curve. Residues, ends and D or L forms follow the SMILES beside them.
biological target: Thyrotropin receptor (Homo sapiens) (UniProt P16473); assay: qHTS assay to identify small molecule agonists of the thyroid stimulating hormone receptor (TSHR) signaling pathway (AID 1224843); details: TSHR-HEK293 cells, cAMP HTRF, agonist mode, 30 min; series mostly up to 92.4 µM; also: nearly all actives have a fitted effect of over 45% in size
Excerpt: National Center for Advancing Translational Sciences [NCATS]
NIH Chemical Genomics Center [NCGC]
U.S. Environmental Protection Agency [EPA]
National Institutes of Environmental Health Sciences [NIEHS]
National Toxicology Program [NTP]
U.S. Food and Drug Administration [FDA]
TSHR is the receptor for thyrotropin (thyroid stimulating hormone or TSH), a member of the glycoprotein hormone family. TSH is released by the anterior pituitary gland and is the main regulator of thyroid gland growth and development. Upon binding circulating thyrotropin, a G-protein signal cascade activates adenylyl cyclase and […] cAMP concentration is increased. cAMP is a key second messenger involved extensively in cellular signal transduction pathways associated with the majority of G-protein coupled receptors (GPCRs). The activation of these GPCRs by neurotransmitters, lipids, nucleotides, peptides and hormones results in the activation or the inhibition of plasma membrane-bound adenylate cyclase through heterotrimeric G-proteins. A cell-based TSHR assay was used to screen the Tox21 10K library for compounds that can modulate TSHR in agonist mode.
Tox21 Assay Protocol Summary:
TSHR-Hek293 cells were dispensed at 800 cells/4uL/well in 1536-well white plates using a Multidrop dispenser. […] The plates were incubated at room temperature for 30 min. 2.5 ul/well of cAMP-d2 and 2.5ul/well of anti-cAMP-cryptate was added respectively into the assay plates using a Flying Reagent Dispenser. After 1 hr incubation at room temperature, the fluorescence intensity in the plates was measured using an Envision plate reader. Each test compound was measured at 15 concentrations and in triplicates.

Thyrotropin receptor (Homo sapiens), sequence (P16473 whole entry, looked up): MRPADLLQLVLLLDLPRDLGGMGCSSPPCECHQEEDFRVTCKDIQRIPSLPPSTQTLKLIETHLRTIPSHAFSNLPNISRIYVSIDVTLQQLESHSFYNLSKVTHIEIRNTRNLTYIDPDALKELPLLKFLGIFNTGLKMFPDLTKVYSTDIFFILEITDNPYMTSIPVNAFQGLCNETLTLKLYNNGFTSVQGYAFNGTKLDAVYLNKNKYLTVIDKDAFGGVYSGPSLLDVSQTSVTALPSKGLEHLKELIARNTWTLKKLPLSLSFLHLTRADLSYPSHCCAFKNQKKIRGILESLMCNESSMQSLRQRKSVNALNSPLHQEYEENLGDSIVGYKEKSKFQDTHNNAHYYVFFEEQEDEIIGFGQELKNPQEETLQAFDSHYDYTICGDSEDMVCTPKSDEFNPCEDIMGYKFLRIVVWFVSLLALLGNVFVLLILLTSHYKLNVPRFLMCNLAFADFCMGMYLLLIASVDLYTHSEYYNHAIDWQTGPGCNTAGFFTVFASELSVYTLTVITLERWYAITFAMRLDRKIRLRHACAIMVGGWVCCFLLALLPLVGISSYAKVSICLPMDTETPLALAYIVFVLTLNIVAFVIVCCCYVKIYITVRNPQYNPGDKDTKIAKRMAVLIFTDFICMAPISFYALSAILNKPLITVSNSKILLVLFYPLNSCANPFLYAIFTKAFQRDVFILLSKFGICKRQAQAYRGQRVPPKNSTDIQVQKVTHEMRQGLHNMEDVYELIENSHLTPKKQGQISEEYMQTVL

Row | SMILES | outcome
1 | O=C(c1ccccc1)C(O)c1ccccc1 (stereo not given) | inactive
2 | NC(=O)c1ccccc1O | inactive
3 | CC(O)C(=O)O (stereo not given) | inactive
4 | CC1(C)[C@@H]2CC[C@@]1(C)C(=O)C2 | inactive
5 | CC(=O)OCC(COC(C)=O)OC(C)=O | inactive
6 | CCCC(CCC)C(=O)O | inactive
7 | NC(N)=O | inactive
8 | COc1ccc2[nH]cc(CCNC(C)=O)c2c1 | inactive
9 | Cc1noc(NS(=O)(=O)c2ccc(N)cc2)c1C | inactive
10 | Cc1ccc(O)cc1 | inactive
11 | O=C(O)CCCCC(=O)O | inactive
12 | Nc1ccc(S(=O)(=O)Nc2nccs2)cc1 | inactive
13 | CCC1(c2ccccc2)C(=O)NCNC1=O | inactive
14 | c1ccc2[nH]ccc2c1 | inactive
15 | Oc1ccc(/C=C/c2cc(O)cc(O)c2)cc1 | inactive
16 | Cc1ccc(S(=O)(=O)NC(=O)NN2CCCCCC2)cc1 | inactive
17 | Cc1cc(=O)[nH]c(=S)[nH]1 | inactive
18 | N=C(N)c1ccc(OCCCCCOc2ccc(C(=N)N)cc2)cc1 | inactive
19 | O=C1CN(/N=C/c2ccc([N+](=O)[O-])o2)C(=O)N1 | inactive
20 | Nc1ccc(C(=O)O)cc1 | inactive

Row | SMILES | outcome
21 | O=c1ccc2ccccc2o1 | inactive
22 | NC(N)=NC(=O)c1nc(Cl)c(N)nc1N | inactive
23 | Nc1ccn([C@H]2CC[C@@H](CO)O2)c(=O)n1 | inactive
24 | C1N2CN3CN1CN(C2)C3 | inactive
25 | Nc1ccc(S(=O)(=O)c2ccc(N)cc2)cc1 | inactive
26 | COC(=O)[C@H](Cc1ccccc1)NC(=O)[C@@H](N)CC(=O)O (H-Asp-Phe-OMe) | inactive
27 | Cn1cc[nH]c1=S | inactive
28 | CCCCCCCCCCCCCCCC(=O)O | inactive
29 | Cn1c(=O)c2[nH]cnc2n(C)c1=O | inactive
30 | CCCN(CCC)S(=O)(=O)c1ccc(C(=O)O)cc1 | inactive
31 | O=C(O)C(=O)O | inactive
32 | O=C(O)c1cccnc1 | inactive
33 | CC(C)(Oc1ccc(C2CC2(Cl)Cl)cc1)C(=O)O (stereo not given) | inactive
34 | CCCNC(=O)NS(=O)(=O)c1ccc(Cl)cc1 | inactive
35 | CCOc1ccc(NC(=O)CC(C)O)cc1 (stereo not given) | inactive
36 | COc1c2occc2cc2ccc(=O)oc12 | inactive
37 | O=C(O)/C=C\C(=O)O | inactive
38 | OC(Cn1cncn1)(Cn1cncn1)c1ccc(F)cc1F | inactive
39 | CC(O)CO (stereo not given) | inactive
40 | Cc1ccccc1C(OCCN(C)C)c1ccccc1 (stereo not given) | inactive
